# Bioassay records from PubChem.
# NTMT1 inh – Primary qHTS for Inhibitors of N-terminal methyltransferase 1 (NTMT1): MTaseGlo Assay; 59,000 compounds, 2.5% hits; AID 1645870, 2021; NTMT1 MTase-Glo SAH luminescence, purified enzyme; N-terminal Xaa-Pro-Lys N-methyltransferase 1 (Homo sapiens), Q9BV86; Potency, µM (series often up to 114 µM), hits mostly inhibitors; also: nearly all actives have a fitted effect of over 65% in size
# Target sequence (Q9BV86 whole entry, looked up): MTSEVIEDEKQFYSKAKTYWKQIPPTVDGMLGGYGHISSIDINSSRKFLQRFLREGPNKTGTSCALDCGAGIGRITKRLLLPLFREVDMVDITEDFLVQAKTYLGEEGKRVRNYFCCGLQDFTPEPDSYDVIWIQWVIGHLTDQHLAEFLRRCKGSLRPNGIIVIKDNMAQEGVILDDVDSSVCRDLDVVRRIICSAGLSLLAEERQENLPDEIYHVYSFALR
# GPR32 ag – qHTS for Agonists of Human Resolvin D1 Receptor DRV1; AID 1346428, 2018; activation, % at 76.9 µM; Probable G-protein coupled receptor 32 (Homo sapiens), O75388; CHO-K1 GPR32 beta-arrestin PathHunter luminescence, 90 min; zero percent set by DMSO-only wells; 48,000 compounds, 2.5% hits;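 active = activation of at least 60% and not above a set upper limit, about 1 call in 100 departs from these limits; inconclusive = activation of 40% to 60%, or above that upper limit; inactive = activation under 40%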
#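 Agonism was scored by beta-Gal fragment complementation (chemiluminescent read, 1 h detection at ambient temperature) reporting beta-arrestin binding to GPR32 in engineered CHO-K1 cells. Compound treatment lasted 90 min at 37 C, normalized to a DMSO basal control.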
# OvCa metastasis – Primary qHTS assay for Inhibitors of ovarian cancer metastasis using an organotypic tumor microenvironment (TME) model; AID 1963576, 2024; SKOV3ip1-GFP adhesion/invasion on 3D omental model, fluorescence; 46,000 compounds, 0.1% hits; Potency, µM (top dose mostly 45.8 µM), most hits filed as inhibitors; also: nearly all actives have a fitted effect of over 65% in size
#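 A 3D layer of primary human omental fibroblasts, mesothelial cells, fibronectin and collagen I, grown 48 hr, received SKOV3ip1-GFP cells in serum-free medium plus compounds at 0.36-46 umol/L. After 2 hr RT and 16 hr 37 C, fixed adherent GFP cells were counted; normalized to DMSO and tomatine.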
# FH mod – Identification of activators of human fumarate hydratase by quantitative high-throughput screening; FH coupled MDH/diaphorase resazurin fluorescence, 15 min; Fumarate hydratase, mitochondrial (Homo sapiens), P07954; Potency, µM (titrated, usually from 79.9 µM), most hits filed as inhibitors; 54,000 compounds, 0.22% hits; AID 1347055, 2019; also: the screen sought activators but most active calls are inhibition curves; nearly all actives have a fitted effect of over 45% in size
# CLK4 inh-1 – Confirmation Assay for Inhibitors of CDC-like Kinase 4 (Kinase-Glo Assay): SAR round 2; recombinant Clk4, Kinase-Glo ATP luminescence, 4.5 h; 90 compounds, 90% hits; shares compounds with NTMT1 inh; Potency, µM (doses to about 76.9 µM), most hits filed as inhibitors
# CLK4 inh-2 – Kinase Inhibition Study on Inhibitors of CDC-like Kinase 4 (Reaction Biology data): SAR round 2; Potency, µM, most hits filed as inhibitors; Reaction Biology kinase assay, 10 uM ATP; 65 compounds, 100% hits; shares compounds with NTMT1 inh; calls by dose curve
# DYRK1A inh – Kinase Inhibition Study on Inhibitors of Dyrk1a (Reaction Biology data); 65 compounds, 90% hits; AID 504424, 2011; Potency, µM, most hits filed as inhibitors; Reaction Biology kinase assay, 10 uM ATP; shares compounds with NTMT1 inh;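 active = compounds that showed inhibition of Dyrk1a and received a fitted potency; inactive = compounds that showed no inhibition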
# CLK2 RBC – Kinase Inhibition Study on Inhibitors of CDC-like Kinase 2 (Reaction Biology data) | 65 compounds, 90% hits | Potency, µM, hits mostly inhibitors | shares compounds with NTMT1 inh | Reaction Biology kinase assay, 10 uM ATP | AID 504427, 2011;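 active = compound that inhibits Clk2 kinase in the dose series, with an IC50 potency reported; inactive = no inhibition seen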
# CLK3 RBC – Kinase Inhibition Study on Inhibitors of CDC-like Kinase 3 (Reaction Biology data); 65 compounds, 40% hits; recombinant CLK3 kinase assay, 10 uM ATP; shares compounds with NTMT1 inh; Potency, µM, most hits filed as inhibitors;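 active = compounds that inhibited Clk3 enough in the ten-dose series to give a half-maximal potency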
# DYRK1B inh – Kinase Inhibition Study on Inhibitors of Dyrk1b (Reaction Biology data); shares compounds with NTMT1 inh; Recombinant Dyrk1b kinase assay, 10 uM ATP; Potency, µM, actives largely listed as inhibitors; 65 compounds, 80% hits; AID 504429, 2011;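 active = compounds whose dose response shows an inhibitor phenotype against the kinase Dyrk1b; inactive = compounds showing no inhibitor phenotype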
# CLK1 RBC – Kinase Inhibition Study on Inhibitors of CDC-like Kinase 1 (Reaction Biology data) | 65 compounds, 90% hits | shares compounds with NTMT1 inh | recombinant Clk1 kinase assay, 10 uM ATP | AID 504430, 2011 | Potency, µM, hits mostly inhibitors;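 active = compounds that block the splicing kinase Clk1 enough to give a fitted half-inhibition concentration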
# Sfp PPTase inh – qHTS Assay for Inhibitos of Bacillus subtilis Sfp phosphopantetheinyl transferase (PPTase): Chemistry Optimization Followup | Potency, µM (doses to about 114 µM), actives largely listed as inhibitors | shares compounds with NTMT1 inh | purified Sfp PPTase enzyme activity, qHTS | 230 compounds, 78% hits
# HM489 growth – qHTS for Inhibitos of Bacillus subtilis Sfp phosphopantetheinyl transferase (PPTase): Chemistry Optimization Followup in B. Subtilis HM489; Potency, µM (series often up to 114 µM), hits mostly inhibitors; B. subtilis HM489 (acpS-) growth, BacTiter-Glo, 5 h; 220 compounds, 50% hits; shares compounds with NTMT1 inh; AID 540353, 2011
# Sfp gel opt – Gel-Based Assay for Inhibitos of Bacillus subtilis Sfp phosphopantetheinyl transferase (PPTase): Chemistry Optimization Followup; shares compounds with NTMT1 inh; purified Sfp PPTase, gel-based product detection; Potency, µM (highest dose often 250 µM), most hits filed as inhibitors; 220 compounds, 54% hits; AID 540355, 2011
# Sfp inh gel – qHTS Assay for Inhibitors of Bacillus subtilis Sfp phosphopantetheinyl transferase (PPTase): Gel Based Assay; Potency, µM (top dose mostly 250 µM), most hits filed as inhibitors; shares compounds with NTMT1 inh; AID 602362, 2012; purified Sfp PPTase, gel-based product detection; 45 compounds, 90% hits
# Sfp SAR2 – qHTS Assay for Inhibitors of Bacillus subtilis Sfp phosphopantetheinyl transferase (PPTase): SAR Round 2. Potency, µM (doses to about 57.1 µM), usual class: inhibitors. shares compounds with NTMT1 inh. purified Sfp enzyme, PPTase activity, qHTS. 230 compounds, 87% hits
# hGST ctr – qHTS Assay for Inhibitors of Bacillus subtilis Sfp phosphopantetheinyl transferase (PPTase): SAR in hGST A1-1. 55 tested, under 10 active. shares compounds with NTMT1 inh. hGST A1-1 enzyme activity counter-screen, qHTS. AID 602391, 2012. Potency, µM (titrated, usually from 114 µM), hits mostly inhibitors
# HSD17B4 counter – Extended Characterization of HPGD Inhibitors: Counterscreen Against HSD17b4 | 230 compounds, 10% hits | shares compounds with NTMT1 inh | Potency, µM (top dose mostly 57.1 µM), hits mostly inhibitors | purified HSD17B4, estradiol/NAD+, NADH fluorescence
# ALDH1A1 inh – Extended Characterization of HPGD Inhibitors: Counterscreen Against ALDH1A1; shares compounds with NTMT1 inh; recombinant ALDH1A1, NADH fluorescence, propionaldehyde/NAD+; Potency, µM (highest dose often 57.1 µM), hits mostly inhibitors; 230 compounds, 93% hits; AID 743195, 2013
# Target sequence (P00352 whole entry, looked up): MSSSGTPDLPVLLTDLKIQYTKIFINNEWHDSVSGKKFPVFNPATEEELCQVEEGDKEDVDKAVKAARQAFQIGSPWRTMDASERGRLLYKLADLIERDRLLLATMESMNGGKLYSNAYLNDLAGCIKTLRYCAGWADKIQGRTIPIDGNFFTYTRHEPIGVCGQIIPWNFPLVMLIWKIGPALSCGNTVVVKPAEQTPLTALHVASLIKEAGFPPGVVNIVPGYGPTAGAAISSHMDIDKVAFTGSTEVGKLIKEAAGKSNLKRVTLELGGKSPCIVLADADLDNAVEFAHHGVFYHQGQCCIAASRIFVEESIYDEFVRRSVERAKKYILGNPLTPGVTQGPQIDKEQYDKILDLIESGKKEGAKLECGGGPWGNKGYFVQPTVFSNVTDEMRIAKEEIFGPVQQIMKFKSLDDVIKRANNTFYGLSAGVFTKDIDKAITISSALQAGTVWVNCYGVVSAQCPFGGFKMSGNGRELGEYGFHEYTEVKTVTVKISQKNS
# NNMT inh – Counterscreen qHTS for Inhibitors of N-terminal methyltransferase 1 (NTMT1): NNMT MTaseGlo assay | Potency, µM (series often up to 57.1 µM), hits mostly inhibitors | 120 compounds, 10% hits | NNMT MTase-Glo luminescence, SAH detection | AID 1645878, 2021 | shares compounds with NTMT1 inh
# Numbers stand for hits; . = inactive; ? = inconclusive; / = not tested or not shown; [ ] = remark or other dose. Compounds with a hit are over-represented: about 3.9% of the library has one in this group of screens. Unless noted, calls follow the shape of the dose curve; as a rule, active = well fitted curve in the direction sought with a large enough effect; inconclusive = small, poorly fitted or top-dose-only effect, or another doubt; inactive = no such curve, though single readings can be large; an effect the other way counts as inactive or inconclusive.
SMILES,NTMT1 inh,GPR32 ag,OvCa metastasis,FH mod,Sfp PPTase inh,HM489 growth,Sfp gel opt,Sfp SAR2,HSD17B4 counter,ALDH1A1 inh,others
COc1ccc(CCNC(=O)CSc2cn(CCNC(=O)c3ccc(OC)c(OC)c3)c3ccccc23)cc1OC,.,.,.,.,/,/,/,/,/,/,
Cc1cc(C)nc(NC(=S)N2CCN(c3cc(Cl)c(Cl)cc3Cl)CC2)c1,?,/,/,/,4.7µM,?,5µM,3.2µM,.,22µM,
OCc1ccc(-c2ccc3ncnc(N4CCOCC4)c3c2)o1,.,/,/,/,/,/,/,/,/,/,CLK4 inh-1=0.52µM;CLK4 inh-2=1.1;DYRK1A inh=15µM;CLK2 RBC=14µM;CLK3 RBC=.;DYRK1B inh=15µM;CLK1 RBC=5.3µM
O=C(Nc1ccc(Cl)c(Cl)c1)N1CCC(c2ccccc2)C1 (configuration not stated),.,.,.,.,/,/,/,/,/,/,
O=C(O)[C@H](CC(=O)N1C[C@@H]2CCCC[C@H]2C1)Cc1ccccc1,.,/,.,.,/,/,/,/,/,/,
C=C(CCO[C@@H]1O[C@H](CO)[C@@H](O)[C@H](O)[C@H]1O)C(=O)O,.,/,/,.,/,/,/,/,/,/,
Cc1cc(C)nc(NC(=S)N2CCN(c3ccc4ncccc4c3[N+](=O)[O-])CC2)c1,?,/,/,/,5.9µM,.,.,2.9µM,.,19µM,
C=C1C(=O)O[C@@H]2C[C@H](C)[C@@H]3CC(=O)C(C)=C3C[C@H]12,.,/,/,.,/,/,/,/,/,/,
Cc1cc(C)nc(NC(=S)N2CCN(c3ccc([N+](=O)[O-])cc3Cl)CC2)c1,28µM,/,/,/,1.5µM,.,2µM,0.81µM,19µM,0.68µM,Sfp inh gel=1.5µM;hGST ctr=.
COc1ccc(OC)c(NC(=O)CSc2c3c(nc4ccccc24)CCCC3)c1,.,.,?,?,/,/,/,/,/,/,
CCCCCC(O)CCCC(=O)O (configuration not stated),/,.,/,.,/,/,/,/,/,/,
O=C(Nc1ccc(S(=O)(=O)C(F)(F)F)cc1)C1=CCN(c2ncccc2C(F)(F)F)CC1,.,/,/,.,/,/,/,/,/,/,NNMT inh=.
Cc1cc(C)nc(NC(=S)N2CCN(c3ccc(Cl)c(Cl)c3Cl)CC2)c1,?,/,/,/,2.4µM,7.4µM,?,0.73µM,.,19µM,
Cc1cc(C)nc(NC(=S)N2CCN(Cc3c(F)cccc3Cl)CC2)c1,.,/,/,/,8.3µM,.,.,?,.,11µM,
